Assay results: PubChem BioAssay (NCATS)
Results filed as inconclusive are left out. Activity calls are given as the source filed them. The call rests on the fitted dose curve; in most records, active means well fitted inhibition curve with a large enough effect; inconclusive means small, poorly fitted or top-dose-only effect; inactive means no such curve, though single readings can be large or run the other way.
On the % scale 0 is the no-effect control and ±100 the full control effect.

Each compound was assayed against Papain (Carica papaya) (UniProt P00784) (assay: Primary qHTS assay for inhibitors of the protease papain (AID 1645873;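 further: papain turnover of Z-FR-AMC read as the AMC fluorescence gain over 10 min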)). Details: papain Z-FR-AMC cleavage, AMC fluorescence; series mostly up to 49.8 µM; activity change, negative = inhibition: at the top concentration.
Sequence of Papain (Carica papaya) (P00784 whole entry, looked up): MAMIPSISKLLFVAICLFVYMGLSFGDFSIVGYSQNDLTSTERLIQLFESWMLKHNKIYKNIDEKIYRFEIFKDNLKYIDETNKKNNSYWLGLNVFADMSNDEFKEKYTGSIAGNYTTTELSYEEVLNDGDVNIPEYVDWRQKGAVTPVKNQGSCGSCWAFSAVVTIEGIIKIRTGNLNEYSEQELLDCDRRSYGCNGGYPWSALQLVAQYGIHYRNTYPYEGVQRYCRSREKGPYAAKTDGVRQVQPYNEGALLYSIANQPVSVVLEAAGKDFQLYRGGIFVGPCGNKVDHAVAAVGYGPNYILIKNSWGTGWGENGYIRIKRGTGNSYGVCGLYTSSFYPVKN
For `C[N+]1(C)CCc2cc3c(cc2[C@H]1[C@@H]1OC(=O)c2c1ccc1c2OCO1)OCO3`, the “activity change, negative = inhibition” value was 7.47% (inactive).
For `C[N+]1(C)CCN(c2ccccc2)CC1`, the “activity change, negative = inhibition” value was 9.27% (inactive).
For `CCCN(CCC)[C@@H]1CCc2cccc(O)c2C1`, the “activity change, negative = inhibition” value was 31.3% (inactive).
With `Clc1ccc(N2CC3CCC(C2)N3)nn1` the “activity change, negative = inhibition” value was 2.61% (inactive).
With `N#CCCN` the “activity change, negative = inhibition” value was 26.5% (inactive).
For `CCNC(=O)[C@H]1O[C@@H](n2cnc3c(N)ncnc32)[C@H](O)[C@@H]1O`, the “activity change, negative = inhibition” value was 7.83% (inactive).
With `COC(=O)N1CCN(C(=O)Cc2ccc(Cl)c(Cl)c2)C(CN2CCCC2)C1` (stereo unspecified) the “activity change, negative = inhibition” value was -17% (inactive).
For `CCCN(CCC)C1CCc2cccc(O)c2C1` (stereo unspecified), the “activity change, negative = inhibition” value was -5.67% (inactive).
In the case of `C[N+](C)(C)CC#CCOC(=O)Nc1cccc(Cl)c1`, the “activity change, negative = inhibition” value is reported as 10.4% (inactive).
With `CCOC(=O)c1ncn2c1[C@@H]1CCCN1C(=O)c1cc(OC)ccc1-2` the “activity change, negative = inhibition” value was 8.37% (inactive).
For `CN1C2CCC1CC(OC(c1ccccc1)c1ccccc1N)C2` (stereo unspecified), the “activity change, negative = inhibition” value was -8.55% (inactive).
For `CCS(=O)(=O)Nc1cccc(C(=C2CCCCC2)c2cnc[nH]2)c1`, the “activity change, negative = inhibition” value was -5.49% (inactive).
For `CCCN(CCC)C1Cc2cc(OC)c(OC)cc2C1`, the “activity change, negative = inhibition” value was -17.2% (inactive).
With `C[C@@H]1O[C@@H](O[C@H]2C[C@@H](O)[C@]3(CO)[C@@H]4C(CC[C@]3(O)C2)[C@@]2(O)CC[C@H]([C@@H]3COC(=O)C3)[C@@]2(C)C[C@H]4O)[C@H](O)[C@H](O)[C@H]1O` (stereo partly specified) the “activity change, negative = inhibition” value was -4.23% (inactive).
In the case of `COc1ccc2[nH]cc(CCN)c2c1`, the “activity change, negative = inhibition” value is reported as 4.77% (inactive).
In the case of `CC(C)(C)OC(=O)NC1[C@H]2CNC[C@@H]12` (stereo partly specified), the “activity change, negative = inhibition” value is reported as -14.1% (inactive).
`C[C@H]1C2Cc3ccc(O)cc3[C@@]1(C)CCN2CC1CC1` was tested, and the “activity change, negative = inhibition” value was -22.6% (inactive).
For `NNC(=O)c1ccc(O)cc1`, the “activity change, negative = inhibition” value was 1.71% (inactive).
For `C[C@H](N)Cc1cccc(C(F)(F)F)c1`, the “activity change, negative = inhibition” value was 13.6% (inactive).
`C=CCN1CCC23c4c5ccc(O)c4O[C@H]2C(=O)CC[C@@]3(O)C1C5` (stereo partly specified) was tested, and the “activity change, negative = inhibition” value was -4.23% (inactive).
`C[C@H](Cc1ccc2c(c1)OC(C(=O)O)(C(=O)O)O2)NC[C@H](O)c1cccc(Cl)c1` was tested, and the “activity change, negative = inhibition” value was 2.97% (inactive).
With `CCCn1c(=O)c2[nH]c(C3CCCC3)nc2n(CCCOC(=O)c2ccc(S(=O)(=O)F)cc2)c1=O` the “activity change, negative = inhibition” value was -0.99% (inactive).
With `CN1CCC(c2c[nH]c3ccc(O)cc23)CC1` the “activity change, negative = inhibition” value was 33.8% (inactive).
In the case of `O=C(NC1CN2CCC1CC2)c1cc2ccoc2cn1` (stereo unspecified), the “activity change, negative = inhibition” value is reported as -0.27% (inactive).
`[Cl-].[Cl][Pt].[NH2-].[NH2-].c1ccncc1` was tested, and the “activity change, negative = inhibition” value was 15.8% (inactive).
In the case of `C[C@H](N)CN1CCc2ccc(Br)cc21`, the “activity change, negative = inhibition” value is reported as -4.77% (inactive).
For `CC(N)Cc1c[nH]c2ccc(OCc3cccs3)cc12` (stereo unspecified), the “activity change, negative = inhibition” value was 0.63% (inactive).
`CC12NC(Cc3ccccc31)c1ccccc12` (stereo unspecified) was tested, and the “activity change, negative = inhibition” value was 5.13% (inactive).
With `N[C@@H](Cn1oc(=O)[nH]c1=O)C(=O)O` the “activity change, negative = inhibition” value was 17% (inactive).
`CC(=O)NBr` was tested, and the “activity change, negative = inhibition” value was 2.61% (inactive).
For `CC(N)[C@H](O)c1ccc(O)c(O)c1` (stereo partly specified), the “activity change, negative = inhibition” value was 0.09% (inactive).
`NC(C(=O)O)c1cc(=O)[nH]o1` (stereo unspecified) was tested, and the “activity change, negative = inhibition” value was -4.95% (inactive).
`Cc1cc([C@@H]2CCCN2C)on1` was tested, and the “activity change, negative = inhibition” value was -4.05% (inactive).
In the case of `CCCN(CCC)[C@H]1CCc2c(F)ccc(O)c2C1`, the “activity change, negative = inhibition” value is reported as 6.03% (inactive).
For `Cc1o[nH]c(=O)c1CC(N)C(=O)O` (stereo unspecified), the “activity change, negative = inhibition” value was -13.2% (inactive).
In the case of `CC(C)(O)[C@@H]1C2OC(=O)[C@@H]1[C@]1(O)C[C@H]3O[C@]34C(=O)O[C@H]2[C@]14C` (tested in a mixture with another compound), the “activity change, negative = inhibition” value is reported as 3.15% (inactive).
